Measured values as given in ChEMBL document CHEMBL4513216, “Probing the Open Global Health Chemical Diversity Library for Multistage-Active Starting Points for Next-Generation Antimalarials” (ACS Infect Dis, 2020).
In all, about 69,000 compounds went through this assay and about 8,600 (12%) showed an effect of 50% or more. The full list was thinned out, with strong results kept by preference.

test system: Plasmodium berghei; assay: Screen against P. berghei liver stage (PbLuc), transformed with Luciferase, at 10uM; assay type: functional, HepG2; conditions: tested at 10 uM

Row | Structure (SMILES) | INHIBITION
1 | CN(C)CC(=O)NC1CC(=O)N(CCc2ccccc2)C1 (configuration not stated) | 11.2%
2 | COc1cccc(-c2noc3c2CN(c2ncnc4c2CCC4)CC3)c1 | 89.6%
3 | NC(=O)CN1CCC2(CC1)C[C@@H](O)[C@H](c1ccccc1)NC2=O | 53.2%
4 | CN(Cc1ccco1)[C@@H]1CN(Cc2cccnc2)C[C@@H]2CCCO[C@@H]21 | 30.4%
5 | O=C([C@@H]1COC[C@H]2CN(CC3CCCC3)C[C@H]21)N1CCOCC1 | 65.9%
6 | Cc1nn(C)c(C)c1C1CCCN1Cc1nc2ccccc2c(=O)[nH]1 (configuration not stated) | -33.7%
7 | CCC(CC)NC(=O)c1ccc2nnc(C3CCN(S(C)(=O)=O)C3)n2c1 (configuration not stated) | -1.26%
8 | Cc1ccc(CN2CCC3(CC2)CC3CN(C)Cc2cccnc2)o1 (configuration not stated) | -24.9%
9 | CNC(=O)CC1c2cccnc2C(=O)N1Cc1ccccc1 (configuration not stated) | 19.2%
10 | Cc1nn(-c2ccccc2)cc1C(=O)N1CCCC(n2ccnc2)C1 (configuration not stated) | -3.2%
11 | CN(C)C(=O)c1c[nH]nc1-c1ccc(CNC(=O)c2cnccn2)cc1 | 0.5%
12 | Cc1cnn(CC(C)NCc2cc(=O)n3ccccc3n2)c1 (configuration not stated) | 89.6%
13 | COCCN1CCC2(CCCN(c3ncccn3)C2)C1 (configuration not stated) | 48.3%
14 | CC(C)N1CCCn2nc(C(=O)NCCc3c[nH]cn3)cc2C1 | 18.2%
15 | Cc1ccc2cccc(S(=O)(=O)N(C)CC3CCN(C)CC3)c2n1 | 17.6%
16 | CCn1c(C)nnc1SCCNC(=O)c1cnc(C(C)(C)C)nc1O | 23.6%
17 | CC(C)Nc1nc2c(c(N(C)C)n1)CCN(C(=O)c1cc[nH]n1)CC2 | 50.7%
18 | c1csc(SCC2CN=C(N3CCOCC3)S2)c1 (configuration not stated) | -12.9%
19 | CCc1nc(N)sc1C(=O)N1CCCC(CCc2ccccc2C)C1 (configuration not stated) | 55.3%
20 | C/N=C1/c2cc3cc(OC)ccc3n2CCN1Cc1ccccc1 | 67.6%
21 | CSc1ccc(NS(=O)(=O)c2cnn(C)c2)cn1 | 1.81%
22 | CC1CCN(CCCNS(=O)(=O)c2cccc(F)c2)CC1 | -14.9%
23 | Cn1ccnc1CN1CCC2(CC1)CN(c1cncnc1)C(=O)CO2 | 57.9%
24 | COc1ccc(C(=O)N2CCOc3ccncc32)cc1 | 60%

Row | Structure (SMILES) | INHIBITION
25 | CCN1CCNC(=O)C12CCN(C(=O)Cc1ccsc1)CC2 | -23.1%
26 | COc1ccc(CNC(C)c2cccc(Cl)c2)c(OC)c1OC (configuration not stated) | 44.3%
27 | c1cc(CNc2ncc(-c3cnccn3)c([C@@H]3CCCO3)n2)ccn1 | 5.34%
28 | NC(=O)NC(=O)C(c1ccccc1)N1CCN(Cc2ccccc2)CC1 (configuration not stated) | 24%
29 | CCn1cnnc1C1CCN(C(=O)c2cc(F)ccc2OC)CC1 | 33.3%
30 | COc1ccc(Cl)cc1CN(CC(N)=O)C(C)C | -6.04%
31 | CS(=O)(=O)NC1CCCN(C(=O)NCc2ccccc2Cl)C1 (configuration not stated) | 25.4%
32 | CNC(=O)[C@@]12CCC3(CCN(C(=O)COC)CC3)[C@@H]1CN(S(C)(=O)=O)C2 | -16.2%
33 | CC(=O)N1CCN([C@@H]2CCC[C@@H](N(C)C(=O)C3CC3)[C@H]2O)CC1 | 45.6%
34 | CC(C)Oc1ccc2c(NC(=O)CN(C)C)nn(CC(F)(F)F)c2c1 | 42.3%
35 | O=C1CC(c2ccc3c(c2)OCO3)c2cn[nH]c2N1 (configuration not stated) | 6%
36 | CC(O)CN1CCN(C(=O)c2ccc(Br)o2)CC1 (configuration not stated) | 16.2%
37 | Cc1nonc1CC(=O)N1CCC2(CCCN(C3CCOCC3)C2=O)C1 (configuration not stated) | -41.8%
38 | CO[C@@H]1CN(c2ccccc2)S(=O)(=O)[C@@]12CCN(C)C2 | 32.1%
39 | COc1ccc2c(c1)C(=O)NC1(CC2)CCN(Cc2ccccc2)C1 (configuration not stated) | 41.3%
40 | Cc1nnc(N2CC[C@H](OCC3CC3)[C@@H](Cc3ccccc3)C2)s1 | 41.4%
41 | CC(=O)N1CCCC1c1nnn2cc(NCc3cccnc3)ccc12 (configuration not stated) | -15.3%
42 | Cc1nnc(NC(=O)NCc2ccc(N3CCOCC3)nc2)s1 | -43.6%
43 | CCc1nnc(Sc2nn3cc(C)nc3s2)n1C | -9.8%
44 | COCc1cc(N(C)Cc2cnccn2)nc(C(C)(C)C)n1 | 62%
45 | CC(C)(C)C1CC(=O)Nc2c1cnn2Cc1ccco1 (configuration not stated) | -21.7%
46 | CCc1nn(-c2cc(Oc3cccc(C)c3)nc(C)n2)c(N)c1C#N | -7.81%
47 | CCc1ncnc2c1CCN(C(=O)c1cccn1C)CC2 | 64.9%
48 | O=C(c1scc2c1OCCO2)N1CCOC(CCc2ccccc2)C1 (configuration not stated) | 75%

Row | Structure (SMILES) | INHIBITION
49 | CCc1nc2c(N3CCC4(CC3)CC(=O)N(CC(C)C)C4)ncnc2o1 | 87.2%
50 | CCCNC(=O)Nc1ncc(-c2cccnc2)s1 | 15.5%
51 | C/N=C1/c2cc3cc(OC)ccc3n2CCN1C | 15.06%
52 | CC(C)OCCN1CCC(Nc2ccc(C#N)cc2F)CC1 | 27.2%
53 | O=C(NC1CCCC1)N1CCC2(CC1)CC(Oc1cccnc1)CO2 (configuration not stated) | 9.63%
54 | Cn1ccc(-c2cc(C(=O)N3CCC(C(N)=O)CC3)c3ccccn23)n1 | -23.1%
55 | CCn1cc(-c2cc(C(F)F)n3nc(CCC(=O)O)nc3n2)cn1 | 33.7%
56 | NC(=O)NC(=O)CCN(Cc1ccccc1)CC1CCOCC1 | 6.23%
57 | O=C(c1ccc(F)cc1)N(CCCO)S(=O)(=O)c1cccs1 | 67.4%
58 | Cc1ccccc1OCCN(C)Cc1noc(CC(C)C)n1 | 33.7%
59 | O=C(c1ncc(F)cc1F)N1CCC(c2ncc[nH]2)CC1 | 29.4%
60 | O=C(c1cnc2c(cnn2C2CCCC2)c1)N1CCN(CCO)CC1 | 24%
61 | CCC(NC(=O)C1CCN(C(=O)C2CC2)CC1)c1cn2cccnc2n1 (configuration not stated) | 22.9%
62 | Cn1c(=O)oc2ccc(NC(=O)N3CCSCC3)cc21 | 24.7%
63 | O=C(c1cc(=O)[nH]c(=O)[nH]1)N1CCCC(CO)(CC2CC2)C1 (configuration not stated) | 47.6%
64 | CC(=O)NCC(=O)N1CCN(Cc2cccnc2)c2ncccc2C1 | -14%
65 | COCC(C)NC(=O)CN1CCC(C)CC1 (configuration not stated) | 18.4%
66 | CC(CC(=O)NCCNS(C)(=O)=O)C1CCCCC1 (configuration not stated) | 44.5%
67 | CSCCC(=O)N1CC[C@@H](N2CCN(c3ccccc3F)CC2)[C@H](O)C1 | 48.9%
68 | CCN(c1ccsc1C(=O)N1CCCCC1)S(=O)(=O)c1ccccc1 | -10.8%
69 | COc1c(CNC2CCc3ccccc32)c(C(C)C)nn1C (configuration not stated) | 11.2%
70 | COc1ccccc1CN1CCCC2(Cc3ccccc3CNC2=O)C1 (configuration not stated) | 11%
71 | COc1ccc(C)cc1CN(C)CCCNS(C)(=O)=O | 23%
72 | Cc1cc(C)c2c(N3CCN(Cc4ncccc4C)CC3)ncnc2n1 | 58.1%

Row | Structure (SMILES) | INHIBITION
73 | CN(CCc1ccncc1)CCc1nccs1 | 79.5%
74 | O=C(NCC1CC1)C1CN(C(=O)Nc2ccccc2)CC12CCOCC2 (configuration not stated) | 19.4%
75 | CCN1CCC2(CC1)CC(Nc1ncccn1)CO2 (configuration not stated) | 45.7%
76 | CCc1c(C)nc(N)nc1N1CCCC(c2nc(CCOC)no2)C1 (configuration not stated) | 68.6%
77 | Cc1cc(C(F)(F)F)cc(N2C[C@@H](CN(C)CCO)[C@@H](CO)C2)n1 | 0.348%
78 | COCCC(=O)N1CCC2(CCN(Cc3ccc(OC)c(F)c3)C2)C1 (configuration not stated) | -10.3%
79 | CCOc1cc(CN(C)CCC(=O)OC)ccc1OC(F)F | 54.5%
80 | Cc1cc(C)c(CNC(=O)N(C)Cc2ccc(F)cc2)c(=O)[nH]1 | 7.27%
81 | Cc1cc(CN(C)C2CCCN(Cc3noc(C)n3)C2)no1 (configuration not stated) | -14.7%
82 | COc1cc(CN2CCC3(CC2)[C@H](O)C[C@@H]3OCCO)ccc1F | 51.1%
83 | CSCc1cc(F)ccc1CNC(=O)N1CCC[C@@H]1CO | 31.9%
84 | CC(C)CN1CCS(=O)(=O)[C@@H]2CCN(S(=O)(=O)N(C)C)CC[C@@H]21 | 20.1%
85 | CCN(Cc1ccncc1)c1cc(C2CCN2C(C)=O)nc(C)n1 (configuration not stated) | 19.775%
86 | Cc1cnn(C2CCCN(C(=O)CCc3ccncc3)C2)c1 (configuration not stated) | 26.4%
87 | CN1CCN(C(=O)NC2CCCC2)Cc2cccnc21 | -29.3%
88 | COCC(=O)N1CCCC(c2noc3nc(C)cc(C(F)(F)F)c23)C1 (configuration not stated) | 24.4%
89 | CO[C@@H]1CCN(C(=O)Cc2ccsc2)[C@H]1Cc1cccnc1 | -41%
90 | O=C1CCC2(CCOC2)CN1Cc1ccc2nsnc2c1 (configuration not stated) | 16.8%
91 | Nc1nc2cn(C3CCCC3)c(=O)c-2c[nH]1 | 51.8%
92 | C[C@@H]1CN(CC(C)(C)N2CCOCC2)C[C@@]1(O)C1CC1 | 54.5%
93 | Cc1noc(C)c1-c1cncc(C2CCCN2Cc2c[nH]cn2)n1 (configuration not stated) | 32.8%
94 | CCOC(=O)COC1CCN(C(C)=O)CC(=O)N(C)c2ccccc21 (configuration not stated) | 22.2%
95 | CC(Cn1ccnc1)NC(=O)N1CCN(Cc2ccncc2)CC1 (configuration not stated) | 13.03%
96 | CN(CC(=O)NC1CC1)C(=O)c1csc(Br)c1 | 37.2%

Row | Structure (SMILES) | INHIBITION
97 | Cc1c[nH]nc1C1CCCN(C(=O)c2c(C)noc2C)C1 (configuration not stated) | 23.4%
98 | CC(C)CC1SCC(=O)Nc2c1cnn2C1CCCC1 (configuration not stated) | -37.2%
99 | CN(C)[C@@H]1CN(C(=O)CCc2ccccc2)[C@@H]2CCCO[C@H]12 | 8.66%
100 | Cc1nn(C)c(N2CCOCC2)c1CNCc1cccnc1 | 32.2%
101 | Cn1cccc1C(=O)N1CCC(c2nnc(Cn3ccnc3)n2C)CC1 | -10.3%
102 | CCC(C)C(=O)N(Cc1ccccn1)C1CC1 (configuration not stated) | 36.9%
103 | CCN1CCN(C)C2(CCN(Cc3ccsc3)CC2)C1=O | 17.4%
104 | CC(C)SCc1cccc(NC(=O)NC(C)c2nc[nH]n2)c1 (configuration not stated) | 5.33%
105 | CC(C)NC(=O)[C@@H]1C[C@H]2OCC[C@H]2N(Cc2ccc3ccccc3n2)C1 | 19.4%
106 | COCCC1COC2(CCN(C(=O)c3ccsc3)CC2)C1 (configuration not stated) | 57.9%
107 | CNCc1cc(F)ccc1Oc1ccc(Cl)cc1 | 35.2%
108 | CC(C)N1C(=O)CO[C@H]2CCN(C(=O)c3ccc4c(c3)CCC4)CC[C@@H]21 | 20.105%
109 | CCc1sc(-c2nnc(CNCCn3cc(C)cn3)o2)cc1C | 30.8%
110 | COCCc1noc(CN(C)C2CCCN(c3cccnn3)C2)n1 (configuration not stated) | 9.54%
111 | CCc1c(C)nn(CCNC(=O)c2cc(C3CC3)n[nH]2)c1C | -40.7%
112 | CCOc1cc(CN(C)CCCO)ccc1OC(F)F | 31.4%
113 | Cc1noc(C)c1CN1CCC(c2nc3cc(Cl)ccc3o2)CC1 | 72.3%
114 | CCC(O)CN1CCN(C(=O)CCc2c(C)noc2Cl)CC1 (configuration not stated) | 25.1%
115 | CCc1nc(NS(=O)(=O)c2ccc(F)cc2Cl)no1 | 56.1%
116 | CCn1cc(CN2CCC(NS(C)(=O)=O)CC2)cc1C#N | 62.4%
117 | CC(C)C[C@H](NC(=O)N1CCC(Cc2ccccc2)CC1)C(=O)O | 43.4%
